Laboratory results taken from PubChem BioAssay (EPA / NIEHS).
Activity calls are given as the source filed them. How the source made its calls: active means hit-call score of the fitted dose curve at least 0.9, where 1 is the maximum; inactive means score below 0.9.

experiment: ATG_TA_CIS: Attagene CIS-FACTORIAL HepG2 Assay for human TA Basal Promoter (AID 2282964); details: HepG2 Attagene CIS-factorial TA basal promoter reporter; actives raise or lower the signal
Method: ATG_CIS is a cell-based, multiplexed-readout assay that uses HepG2, a human liver cell line, with measurements taken at 24 hours after chemical dosing in a 24-well plate.ATG_TA_CIS is one of 52 assay component(s) measured or calculated from the ATG_CIS assay. It is designed to make measurements of mRNA induction, a form of inducible reporter, as detected with fluorescence intensity signals by Reverse transcription polymerase chain reaction (RT-PCR) and Capillary electrophoresis technology.Data from the assay component ATG_TA_CIS was analyzed into 1 assay endpoint. This assay endpoint, ATG_TA_CIS, was analyzed with bidirectional fitting relative to DMSO as the negative control and baseline of activity. Using a type of inducible reporter, measures of mRNA for gain or loss-of-signal activity can be used to understand the background control at the transcription factor-level as they relate to the gene . Furthermore, this assay endpoint can be referred to as a secondary readout, because this assay has produced multiple assay endpoints where this one serves a background control function. To generalize the intended target to other relatable targets, this assay endpoint is annotated to the background measurement intended target family, where the subfamily is internal marker.
Human liver HepG2 cells are transiently transfected with multiple reporter transcription units (MRTUs) in 6-well plates using FuGene 6 reagent (Roche; 3 ml FuGene/1 mg DNA). The MRTU constructs are regulated by a cis-regulating element (promoter). […] A major difference between the CIS and TRANS system is that in CIS activities of endogenous TFs are measured, whereas the TRANS assay evaluates changes in activities of exogenous, chimeric NR-Gal4 proteins. […] At the end of 24 hour incubation, total RNA was isolated using TriZol reagent (Invitrogen). The isolated RNA is then reverse-transcribed using oligo(dT) primer and Mo-MLV reverse transcriptase (Invitrogen) with DNAse I (Ambion) treatment for 30 min. The one-tenth of the produced cDNA was amplified by PCR using Taq DNA polymerase (Invitrogen) and two reporter sequence-specific primers. The PCR products were fluorescently labeled by primer extension with 6-arboxyfluorescein (6-FAM) 5'-labeled reporter sequence-specific primer (2 min at 95 C, 20 s at 68 C and 10 min at 72 C) and these products were digested with 5U of HpaI (New England Biolabs) for 2h at 37 C. The fragments were purified using Qiaquick PCR columns (Qiagen), analyzed on an ABI 3130xL genetic analyzer (Applied Biosystems) with peak positions identified by using a set of X-rhodamine (ROX)-labeled MapMarker1000 molecular weight standards (BioVentures). The raw capillary electrophoresis data was processed using Attagraph software (Attagene).

SMILES | outcome | AC50
CCCC[O][Al]([O]CCCC)[O]CCCC | inactive | –
C=C(C)C(=O)OCCOCCOCCOC(=O)C(=C)C | inactive | –
NC(=S)NNC(N)=S | inactive | –
Cc1cccc(Nc2ccccc2)c1 | inactive | –
CCC1(C)NC(=O)NC1=O (stereo not given) | inactive | –
CCCC(=O)OC(C)(C)Cc1ccccc1 | inactive | –
[Cl][Au]([Cl])[Cl] | inactive | –
CCCCSCCCC | inactive | –
O=[N+]([O-])c1ccc(O)cc1C(F)(F)F | inactive | –
COc1ccc(N=Nc2cc(C)c(N=Nc3ccc(S(=O)(=O)O)cc3)cc2OC)cc1 | inactive | –
CC(C)CCOC(=O)c1ccccc1 | inactive | –
CS(=O)(=O)c1ccc(C2=C(c3ccccc3)C(=O)OC2)cc1 | inactive | –
CC(C)(C)C1=CC(=O)C(C(C)(C)C)=CC1=O | inactive | –
CCCCCCCCCCCC(=O)OC[C@@H](O)[C@H]1OC[C@H](O)[C@H]1O | inactive | –
CCCCCC(=O)CC | inactive | –
CC1=NN(c2ccc(S(=O)(=O)O)cc2)C(=O)C1 | inactive | –
O=C(O)CCCCCCCCC(=O)O | inactive | –
CCCC1O[C@@H]2C[C@H]3[C@@H]4CCC5=CC(=O)C=C[C@]5(C)[C@H]4[C@@H](O)C[C@]3(C)[C@]2(C(=O)CO)O1 (stereo not given in full) | inactive | –
Nc1ccc(NCCO)c([N+](=O)[O-])c1 | inactive | –
CCCCCCCCCC(C)C=O (stereo not given) | inactive | –

SMILES | outcome | AC50
CCCCCCOC(=O)CCC | inactive | –
CC(C)(C)c1ccc(C(=O)O)cc1 | inactive | –
O=C(Nc1ccc2c(c1)Cc1ccccc1-2)C(F)(F)F | inactive | –
CC(=O)O[C@@H]1CC2CCC1(C)C2(C)C (stereo not given in full) | inactive | –
C1CCCCC1 | inactive | –
CCc1cc(Cc2cc(CC)cc(C(C)(C)C)c2O)c(O)c(C(C)(C)C)c1 | – | 11.1 µM (active)
Cc1cc(C)nc(NS(=O)(=O)c2ccc(N)cc2)n1 | inactive | –
Nc1ccc(Cl)c([N+](=O)[O-])c1 | inactive | –
C#CC(C)N(C)C(=O)Nc1ccc(Cl)cc1 (stereo not given) | inactive | –
CC(C)OCCO | inactive | –
COc1cc([C@@H]2c3cc4c(cc3[C@@H](O[C@@H]3O[C@@H]5CO[C@@H](C)O[C@H]5[C@H](O)[C@H]3O)[C@H]3COC(=O)[C@H]23)OCO4)cc(OC)c1O | inactive | –
CSc1c(Cl)c(Cl)c(Cl)c(Cl)c1Cl | inactive | –
CCCCCCC(=O)c1ccccc1 | inactive | –
CC(=O)Nc1ccc(C(=O)CCl)cc1 | inactive | –
Clc1cc(Cl)c(-c2c(Cl)c(Cl)cc(Cl)c2Cl)cc1Cl | inactive | –
COc1ccccc1N=Nc1c(S(=O)(=O)O)cc2cc(S(=O)(=O)O)cc(NC(C)=O)c2c1O | inactive | –
CN(C)C(=S)SC(=S)N(C)C | inactive | –
CC(C)NCC(O)COc1ccc(CC(N)=O)cc1 (stereo not given) | inactive | –
C=COCCOCCOC=C | inactive | –
CCCCOCC | inactive | –
